# Among all 66,000 compounds or so, about 960 (1.5%) showed an effect of 50% or more. The list comes from a sample in which strong results are over-represented; it also holds similar structures and randomly drawn compounds.
# Test system: Trypanosoma brucei
# Experiment: Trypanosoma brucei 72 hour study
# Format: functional, organism-based
# Parameters: scale not given: in the data most compounds retested in dose-response had high values
structure (smiles),measurement,setting,value
N#Cc1cccc(CN2CC[C@@H]3[C@@H]2CC(=O)N3Cc2cccnc2)c1.O=C(O)C(F)(F)F.O=C(O)C(F)(F)F,Percent Effect,"30 µM, 30.03 µM",-2.932%
CCCc1cc(=O)[nH]c(-n2nc(C3CC3)cc2N)n1,Percent Effect,"30 µM, 30.03 µM",78.26%
CNc1cc(C)nc(N2C[C@H](NC(=O)C3CCOCC3)[C@@H](C3CC3)C2)n1,Percent Effect,"30 µM, 30.03 µM",-23.63%
CSCCC(NC(N)=O)C(=O)NCc1c(C)nn(-c2ccccc2)c1C (configuration not stated),Percent Effect,"30 µM, 30.03 µM",-20.96%
COC1COC2(CCN(C(=O)c3ccccc3F)CC2)C1 (configuration not stated),Percent Effect,"30.3 µM, […]",-57.28%
COc1ccccc1CNC(=O)Cn1ncc2c1c(C)nn2C,Percent Effect,"30 µM, 30.03 µM",68.66%
COc1cc(C(=O)N(Cc2ccco2)C2CC2)cc2c1OCCO2,Percent Effect,"30 µM, 30.03 µM",51.93%
CC(C)(C)C1CC(=O)Nc2c1cnn2Cc1ccco1 (configuration not stated),Percent Effect,"30 µM, 30.03 µM",53.72%
CCCc1cncnc1N1CCC(NCc2ccc(O)cc2)CC1,Percent Effect,"30 µM, 30.03 µM",63.63%
O=C(O)c1cc(-c2ccoc2)cc(S(=O)(=O)NC2CC2)c1,Percent Effect,"30 µM, 30.03 µM",27.37%
Cc1cc(NC(C)c2n[nH]c(C)n2)n2nc(C)c(C)c2n1 (configuration not stated),Percent Effect,"30 µM, 30.03 µM",-65.68%
CCc1ccc(CN2C[C@@H]3COC[C@H](NS(C)(=O)=O)[C@@H]3C2)o1.O=C(O)C(F)(F)F,Percent Effect,"30.3 µM, […]",-9.462%
Cc1cc(C(=O)N2CCN(c3nc4c(C(C)C)cccc4s3)CC2)no1,Percent Effect,"30 µM, 30.03 µM",-24.13%
Cl.O=c1c2sccc2nc2n1CCN(Cc1ccc(F)c(F)c1)CC2,Percent Effect,"30.3 µM, […]",15.73%
O=C(O)C(F)(F)F.O=C(c1ccsc1)N1CCC2(CCN(Cc3ccccn3)C2=O)C1 (configuration not stated),Percent Effect,"30 µM, 30.03 µM",-3.251%
Cc1nc(CN2CCCC3(CCN(c4cnn(C)c4)C3=O)C2)cs1.O=C(O)C(F)(F)F (configuration not stated),Percent Effect,"30.3 µM, […]",-9.884%
COc1cccc(NC(=O)N(CCO)Cc2ccsc2)c1,Percent Effect,"30 µM, 30.03 µM",51.17%
Cc1cc2c(=O)n3c(nc2s1)CCN(C(=O)c1nn(C)cc1Cl)CC3,Percent Effect,"30.3 µM, […]",-11.28%
Cc1ccc(NC2CCN(C(=O)c3ccsc3)CC2)nn1,Percent Effect,"30 µM, 30.03 µM",-24.89%
COc1ccc2c(c1)c(-c1nc(C)ncc1CN)cn2C,Percent Effect,"30.3 µM, […]",-32.27%
COC(=O)CCNC(=O)c1cnc(Cc2ccc(F)cc2)s1,Percent Effect,"30 µM, 30.03 µM",3.867%
COc1ccc(CNc2ncc(-c3cc(C)no3)c(C(C)C)n2)cc1,Percent Effect,"30.3 µM, […]",46.49%
O=C(O)C(F)(F)F.O=C(c1cscn1)N1CCc2c(COCC3CC3)cncc2C1,Percent Effect,"30.3 µM, […]",-26.29%
O=C(O)C(F)(F)F.O=C1COC2(CCN(Cc3ccoc3)CC2)CN1c1ccccc1,Percent Effect,"30 µM, 30.03 µM",-9.648%
Clc1ccc(C2NCCc3cc4c(cc32)OCCO4)cc1 (configuration not stated),Percent Effect,"30.3 µM, […]",-20.9%
CC(=O)NCc1nc(CCOc2ccc(Cl)cc2)no1,Percent Effect,"30 µM, 30.03 µM",-81.13%
COCCN1C2(CCN(Cc3nccs3)C2)c2ccccc2S1(=O)=O.O=C(O)C(F)(F)F (configuration not stated),Percent Effect,"30.3 µM, […]",-203.3%
CC1=CC[C@@H]2CN(C(=O)c3ccc(-c4cc[nH]n4)cc3)C[C@@H]2C1,Percent Effect,"30 µM, 30.03 µM",55.2%
COc1ccc(-c2c[nH]c([C@@H]3COCCN3)n2)cc1,Percent Effect,"30 µM, 30.03 µM",-38.08%
O=C(O)C(F)(F)F.O=C(c1ncccn1)N1C[C@H]2CCC[C@@]2(COCc2ccncc2)C1,Percent Effect,"30 µM, 30.03 µM",14.62%
CC(C)(C)c1cc(CN2C[C@H]3CC[C@@H]2CN(Cc2cscn2)C3)n[nH]1,Percent Effect,"30 µM, 30.03 µM",14.03%
COc1cccc(CNC2CCCOc3cc(C)ccc32)n1 (configuration not stated),Percent Effect,"30 µM, 30.03 µM",-17.07%
COc1ccc(-n2ccnc2-c2ccc(C(=O)O)s2)cc1CO,Percent Effect,"30 µM, 30.03 µM",-62.12%
c1ccc(-c2nnc3sc(CCN4CCCC4)nn23)cc1,Percent Effect,"30 µM, 30.03 µM",-48.79%
CC1(C)CC(N(Cc2ccccc2)Cc2c[nH]cn2)CC(C)(C)N1.O=C(O)CC(O)(CC(=O)O)C(=O)O,Percent Effect,"30.3 µM, […]",9.903%
CSc1ccc(C(CN)N2CCc3sccc3C2)cc1 (configuration not stated),Percent Effect,"30 µM, 30.03 µM",-3.703%
CC(C)C1CN(c2cccc(C#N)n2)CCCN1CC1CC1 (configuration not stated),Percent Effect,"30.3 µM, […]",-2.966%
CN(CCO)CC1COCCN1C(=O)CCC1CCCC1.O=CO (configuration not stated),Percent Effect,"30 µM, 30.03 µM",-33.47%
CN(c1ccc(C(=O)NCCCN2CCCCC2)c(Cl)c1)S(C)(=O)=O,Percent Effect,"30 µM, 30.03 µM",-14.39%
CC(C)CN1CCC(NC(=O)c2ccc(F)cc2Cl)CC1,Percent Effect,"30 µM, 30.03 µM",-22.52%
O=C(O)C(F)(F)F.O=C(O)C(F)(F)F.c1coc(CN2C[C@@H]3CN(Cc4ccoc4)CCO[C@@H]3C2)c1,Percent Effect,"30.3 µM, […]",-14.62%
Cc1cccc(CN2C[C@@H]3CN(C(=O)c4ccco4)C[C@@H]3C2=O)n1.O=C(O)C(F)(F)F,Percent Effect,"30.3 µM, […]",-11.66%
CCN1CC[C@@]2(C(=O)Nc3ccccc3)CCN(S(C)(=O)=O)CC[C@@H]12.O=C(O)C(F)(F)F,Percent Effect,"30 µM, 30.03 µM",-16.54%
O=C(C[C@@H]1COC[C@H]2CN(C(=O)c3cccnc3)C[C@@H]12)N1CCCC1.O=C(O)C(F)(F)F,Percent Effect,"30 µM, 30.03 µM",-25.13%
O=C(CCN1CCc2ccccc21)N1C[C@@H](O)[C@H](N2CCCC2)C1,Percent Effect,"30.3 µM, […]",-36.76%
COC(=O)CN1CC(c2nc(Cc3ccccc3)no2)C1.O=C(O)C(=O)O,Percent Effect,"30 µM, 30.03 µM",101%
O=C(CN1CCCCC1)N1CCC(c2cc(=O)n3c(n2)CCCCC3)C1.O=C(O)CC(O)(CC(=O)O)C(=O)O (configuration not stated),Percent Effect,"30.3 µM, […]",-11%
Cc1noc(C(C)N2CCN(CCC(=O)N3CCOCC3)CC2)n1 (configuration not stated),Percent Effect,"30 µM, 30.03 µM",-18.56%
CS(=O)(=O)N1CCO[C@@H]2CN(C(=O)N3CCOCC3)CC[C@@H]2C1,Percent Effect,"30.3 µM, […]",-93.06%
CCCn1cc(-c2cc(-c3cnc(OC)nc3)c(C#N)c(N)n2)c(C)n1,Percent Effect,"30 µM, 30.03 µM",73.84%
CCN1CCN2CCCN(S(=O)(=O)c3ccc(S(C)(=O)=O)cc3)C2C1=O (configuration not stated),Percent Effect,"30.3 µM, […]",30.28%
N#Cc1cn(C2CC2)c(=O)n(Cc2ncc(-c3cccs3)o2)c1=O,Percent Effect,"30.3 µM, […]",55.83%
COc1ccc(NC(=O)c2cnc(N(C)C3CCCCC3)nc2N)cc1,Percent Effect,"30.3 µM, […]",61%
Cc1cc(CN2CCC(CNS(=O)(=O)c3ccc(Br)s3)CC2)c(C)o1,Percent Effect,"30.3 µM, […]",55.92%
COc1ccc(NC(=O)CCc2c(C)nc3cc(O)nn3c2C)cn1,Percent Effect,"30 µM, 30.03 µM",73.91%
COc1cc(CNC(=O)NCc2c(C)cc(C)[nH]c2=O)ccc1C,Percent Effect,"30 µM, 30.03 µM",17.33%
Cc1sc(CN)nc1-c1ccc(Cl)cc1.Cl,Percent Effect,"30 µM, 30.03 µM",-33.68%
O=C(NCCCNc1ccc(C(F)(F)F)cn1)c1ccc(F)cc1,Percent Effect,10 µM,-67.47%
Cc1nc(CCN2CCC(Oc3ccccc3F)CC2)cs1,Percent Effect,"30.3 µM, […]",-2.649%
Cc1nc(CCN2CCC(Oc3ccccc3F)CC2)c(C)s1,Percent Effect,"30.3 µM, […]",14.09%
Cc1nc(C)c(CCN2CCC(Oc3ccccc3F)CC2)s1,Percent Effect,"30.3 µM, […]",55.32%
O=C(O)C(F)(F)F.O=C(O)C(F)(F)F.O=C1NC2(CCN(Cc3ccsc3)CC2)CC1c1ccncc1 (configuration not stated),Percent Effect,"30 µM, 30.03 µM",34.47%
CC(C)n1c(=O)nc2n1C(=O)N(c1ccc(F)cc1)C2,Percent Effect,"30 µM, 30.03 µM",24.9%
COc1cc(Cl)cc(CN2CCCC(N3CCCC3)C2)c1OC (configuration not stated),Percent Effect,"30 µM, 30.03 µM",-17.8%
c1sc(C2CCCC2)nc1CN1CCn2c(nnc2C2CC2)C1,Percent Effect,"30 µM, 30.03 µM",-23.12%
c1sc(C2CCCCC2)nc1CN1CCn2c(nnc2C2CC2)C1,Percent Effect,"30.3 µM, […]",99.05%
c1cnc(-c2nc(CN3CCn4c(nnc4C4CC4)C3)cs2)nc1,Percent Effect,"30 µM, 30.03 µM",1.717%
Cc1ccc(C(=O)N2CCCC(c3[nH]ncc3S(C)(=O)=O)C2)s1 (configuration not stated),Percent Effect,"30.3 µM, […]",-30.56%
Cc1ccsc1C(=O)N1CCCC(c2[nH]ncc2S(C)(=O)=O)C1 (configuration not stated),Percent Effect,"30.3 µM, […]",-15.29%
Cc1csc(C(=O)N2CCCC(c3[nH]ncc3S(C)(=O)=O)C2)c1 (configuration not stated),Percent Effect,"30.3 µM, […]",68.17%
COCCN1CCC2(CC1)CN(C(=O)c1cccs1)CCO2.O=C(O)C(F)(F)F,Percent Effect,"30.3 µM, […]",-16.53%
CN(C)CCO[C@H]1CN(C(=O)c2cccs2)[C@@H]2COC[C@H]12.O=C(O)C(F)(F)F,Percent Effect,"30 µM, 30.03 µM",4.197%
CC(C)Sc1ccc(C(C)Nc2nc3c(cnn3C)c(=O)[nH]2)cc1 (configuration not stated),Percent Effect,"30.3 µM, […]",62.45%
CC(Nc1nc2c(cnn2C)c(=O)[nH]1)c1ccc2c(c1)CCCC2 (configuration not stated),Percent Effect,"30.3 µM, […]",35.38%
CCC(=O)Nc1ccc(C(C)Nc2nc3c(cnn3C)c(=O)[nH]2)cc1 (configuration not stated),Percent Effect,"30.3 µM, […]",99.39%
CC(Nc1nc2c(cnn2C)c(=O)[nH]1)c1ccccn1 (configuration not stated),Percent Effect,"30.3 µM, […]",-31.46%
CC(Nc1nc2c(cnn2C)c(=O)[nH]1)c1ccc(F)cc1 (configuration not stated),Percent Effect,"30.3 µM, […]",-23.37%
Cc1ccc(C(C)N(C)Cc2nc3c(cnn3C)c(=O)[nH]2)cc1 (configuration not stated),Percent Effect,"30 µM, 30.03 µM",18.7%
CSCC[C@H](N)c1nnc(SCC(=O)Nc2ccc(Br)cc2)o1.Cl,Percent Effect,"30 µM, 30.03 µM",-43.15%
CC(CNC(=O)c1ccc(F)cc1I)N1CCCC1 (configuration not stated),Percent Effect,"30.3 µM, […]",0.5476%
COCCC(=O)NCCn1nc(C2CCNC2)c2cccnc21.Cl (configuration not stated),Percent Effect,"30.3 µM, […]",-11.01%
Cc1nc(CN2CCC(O)(c3ccccc3F)CC2)c2ccccn12.O=C(O)CC(O)(CC(=O)O)C(=O)O,Percent Effect,"30.3 µM, […]",-5.12%
Cc1cccc(C)c1NC(=O)c1cc(S(N)(=O)=O)c(C)o1,Percent Effect,"30 µM, 30.03 µM",-12.34%
Cn1cc(CNC(=O)NCCOc2ccc(F)c(F)c2)cn1,Percent Effect,"30 µM, 30.03 µM",-10%
CC1(C(=O)NCc2cccnc2Oc2ccc(F)c(F)c2)CCCNC1 (configuration not stated),Percent Effect,"30 µM, 30.03 µM",-31.1%
Cc1nccc(CNC(=O)NCCOc2ccc(F)c(F)c2)n1,Percent Effect,"30.3 µM, […]",8.406%
Cc1nc(C2(O)CCCNCC2)sc1CCOc1ccc(F)c(F)c1.Cl (configuration not stated),Percent Effect,"30.3 µM, […]",101.7%
Cc1cc(CNC(=O)NCCOc2ccc(F)c(F)c2)on1,Percent Effect,"30 µM, 30.03 µM",-38.02%
CCC(CN1CCCC1)NC(=O)Cc1c(C)[nH]c2c(C)cc(C)cc12.O=C(O)CC(O)(CC(=O)O)C(=O)O (configuration not stated),Percent Effect,"30.3 µM, […]",9.843%
Cc1ccc(CN2CCCn3nnc(COCC4CC4)c3C2)s1.O=C(O)C(F)(F)F,Percent Effect,"30 µM, 30.03 µM",22.43%
CN(C)CCCN(Cc1ccco1)Cc1ccnn1C1CCCCO1.O=C(O)CC(O)(CC(=O)O)C(=O)O (configuration not stated),Percent Effect,"30.3 µM, […]",-21.72%
O=C(O)C(F)(F)F.O=C(c1ccncc1)N1CCOC2(CCCN(c3nncs3)C2)C1 (configuration not stated),Percent Effect,"30.3 µM, […]",-64.64%
CN(C)S(=O)(=O)N1CCC(c2cccc(Cc3ccccc3Cl)n2)CC1,Percent Effect,"30.3 µM, […]",-38.96%
Cc1ccc(-c2nc(CN(Cc3cccs3)CC3CCCO3)no2)cc1 (configuration not stated),Percent Effect,10 µM,-10.74%
same,Percent Effect,"30.3 µM, […]",9.515%
Cc1ncoc1C(=O)N1C[C@H]2CCC[C@@]2(COCc2cccnc2)C1.O=C(O)C(F)(F)F,Percent Effect,"30 µM, 30.03 µM",18.22%
Cn1nnc2c1CCN(CC1CC1)C2COCc1ccccc1.O=C(O)C(F)(F)F (configuration not stated),Percent Effect,"30 µM, 30.03 µM",17.54%

# Source: ChEMBL document CHEMBL3988442, “University of Dundee, Small-Polar-MMV Screening Library” (2021)
